High-throughput results as filed in PubChem BioAssay.
Most compounds without a hit are left out; they make up all but 4% or so of the library.
esBAF inh: inhibitors of esBAF chromatin remodeling in mouse ES cells. 2% of 350,000 active. AID 602393. reporter increase, % at 12.5 µM. Bmi1-luciferase knock-in reporter, 24 h; 100% = twice the neutral-well signal; in the data active = activation above about 40%; inconclusive = no clear call, values can overlap the other calls;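 also: 0% = median of the plate's neutral control wells and 100% = double that signal; a rise in the Bmi1 reporter signal indicates esBAF inhibition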
Statin myotox sup: suppressors of simvastatin-induced myotoxicity in C2C12 myotubes. ATP luminescence, 48 h; scaled: DMSO 0, geranylgeraniol control 100. 0.78% of 330,000 active. AID 602340. rescue of ATP level, % at 7.49 µM;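 active = mean ATP rescue above about 67%, or every replicate alone reaching that limit, limit read from the data, passing the limit was not always enough; inconclusive = no clear call, values can overlap the other calls; inactive = mean under the limit and some replicate under it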;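 also: myotubes were challenged with 10 µM simvastatin during compound exposure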
LMP1 NFkB inh: Epstein-Barr LMP1 NF-kappaB reporter inhibition. LMP1-induced NF-kappaB luciferase reporter cells, luminescence. inhibition, % at 12.5 µM. 0.69% of 350,000 active; in the data active = inhibition above about 41%; inconclusive = no clear call, values can overlap the other calls;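 also: 0% = neutral control wells and 100% = reference inhibitor control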
MITF TRPM1 HTS: increases MITF-driven TRPM1 promoter luciferase signal; activation, % at 12.5 µM; 0.75% of 300,000 active; SK-MEL-5 TRPM1-promoter luciferase, 24 h; % of positive control, neutral wells = 0;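 active = mean activation of at least 80% with every replicate also reaching 80%; inconclusive = mean reaches 80% but some replicate falls short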;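 also: 0% = neutral control wells and 100% = parthenolide positive control wells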
Wnt act: activators of Wnt/beta-catenin signaling. activation, % at 9.35 µM. AID 743398. Wnt/beta-catenin reporter cell assay, activator, plate reader. 1.2% of 300,000 active; in the data active = activation above about 30%, passing the limit was not always enough; inconclusive = no clear call, values can overlap the other calls;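 also: 0% = neutral control wells and 100% = positive control wells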
TRPM1 prom inh: reduces MITF-dependent TRPM1 promoter luciferase signal; SK-MEL-5 TRPM1 promoter luciferase, 24 h; 0.83% of 330,000 active; AID 488899; inhibition, % at 12.5 µM;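 active = mean inhibition across replicates of 60% or more, whatever share of single replicates reaches that level; inconclusive = some that reach 60%, reason not given; inactive = mean inhibition across replicates below 60%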
An asterisk follows results filed as active; u = inconclusive; x = not tested or not shown.

SMILES	esBAF inh	Statin myotox sup	LMP1 NFkB inh	MITF TRPM1 HTS	Wnt act	TRPM1 prom inh
CC1(C(=O)Nc2nc3ccccc3s2)CC1(Br)Br (stereo unspecified)	u	-5	-10	83*	14	-80
COC(=O)c1sccc1NC(=O)Nc1ccc(C)cc1C	8	1	1	13	1	-12
Cn1ccc(-c2ccccc2)n1	12	5	-6	17	-3	-14
Cc1ccc(S(=O)(=O)N2Cc3ccccc3CC2C(=O)Nc2ccc3c(c2)OCO3)cc1 (stereo unspecified)	66*	2	-15	34	x	-32
CCN1CCN(C2=C(NS(=O)(=O)c3ccc(C)cc3)C(=O)c3ccccc3C2=O)CC1	2	6	-16	-67	1	70*
Cc1c(C(=O)Nc2ccccc2F)sc2ncn(CC(=O)N3CCOCC3)c(=O)c12	42*	-16	-3	1	-2	-1
CC(=O)Nc1nnc(SCC(=O)c2ccc(F)cc2)s1	4	1	-4	17	5	-17
O=C(Nc1ccncc1)c1cc(F)cc(F)c1	-15	72*	0	3	x	-3
CN(C)S(=O)(=O)c1ccc2nc(NC(=O)c3cccnc3)sc2c1	x	x	-23	61	38*	-57
O=C(Nc1ccc2c(c1)OCO2)c1cc(-c2ccc(O)cc2)on1	46*	49	8	77	21	-73
C[C@H](CO)N1C[C@H](C)[C@@H](CN(C)Cc2ccc(Cl)c(Cl)c2)Oc2ccc(NC(=O)C3CCCCC3)cc2C1=O	-2	-74	x	x	x	x
Cc1cccc(CN2CCOCCS2(=O)=O)c1	-14	-1	5	0	-3	1
CC(=Nc1ccccc1)c1sc2ccccc2c1O	u	8	-58	50	-1	-44
Cc1ccc(-n2ncc3c(=O)[nH]c(SC(C)C)nc32)cc1	-9	-6	5	-12	-1	13
Cc1[nH]c2ccc(C(=O)NC3CCC(C)CC3)cc2c1C (stereo unspecified)	56*	-86	-55	85*	28	-84
S=C1Cc2ccccc2N1	-45	74*	-8	-90	-18	91*
C#CCOCCOCCOCCNc1nc(N2CCN(C(=O)CCCCCCCCCCNC(=O)[C@H](CCCCN)n3cc(C)nn3)CC2)nc(N2CCN(C(=O)CCCCCCCCCCNC(=O)[C@@H]([C@H](C)CC)n3cc(CCCCCN)nn3)CC2)n1	-79	-194	-2	-104	x	105*
Cc1ccc(-c2ccc(/C=N/c3ncn[nH]3)o2)cc1Cl	10	6	59*	-4	x	6
CC(=O)c1sc(Nc2ccc3c(c2)OCO3)nc1C	47*	-4	x	x	u	x
COc1ccc(-c2oc(=O)c3cc(OC)c(OC)cc3c2-c2cc(F)cc(OC)c2)cc1	2	5	-5	-6	-3	8
Cc1cc(C)n2nc(C(=O)Nc3ccc4c(c3)CCC4)nc2n1	56*	-5	-3	48	20	-48
COCCn1c(Cc2ccccc2)nnc1SCC(=O)N1CCCC1=O	-5	4	-4	-2	-2	2
COc1cccc(Nc2nc(-c3sc(NC(=O)c4ccccc4)nc3C)cs2)c1	52*	-5	8	-16	2	19
Cc1ccc(NC(=O)c2ccc3c(c2)OCCO3)cc1	-51	-66	22	8	x	-8
Clc1ccc(-c2cccs2)nn1	x	x	3	1	1	-2
SMILES	esBAF inh	Statin myotox sup	LMP1 NFkB inh	MITF TRPM1 HTS	Wnt act	TRPM1 prom inh
O=C(Nc1nnc(C2CC2)s1)c1ccc(Cl)nc1	53*	6	-6	46	34*	-42
CC(=O)Oc1ccc(-c2csc(Nc3ccccn3)n2)cc1	33	-33	-61	x	61*	x
Cc1cc(C)nc(NC(=O)CSc2nnnn2-c2ccccc2)n1	6	6	-4	x	9	-6
CC(=O)n1cc([C@@H]2C=C(C(=O)N3CCN(Cc4ccccc4)CC3)O[C@H](OCc3ccc(CO)cc3)C2)c2ccccc21	3	86*	2	-9	-3	8
C=C1CC2(OC1=O)c1ccccc1CCc1ccccc12	x	x	27	-107	-23	108*
COCCCNC(=O)COC(=O)c1ccc(-c2nc3ccccc3s2)s1	2	-20	1	0	7	3
Clc1ccc2c(N/N=C/c3cccc(Br)c3)ccnc2c1	x	x	-77	-83	x	83*
O=C(c1ccccc1)c1cccs1	x	x	-3	11	-4	-10
CCOc1cc(/C=C2\C(=O)N(c3ccc(C(N)=O)cc3)N=C2C)ccc1OC(=O)c1cccs1	-4	103*	-1	-16	x	17
Cc1ccc(C(=O)NC(=S)Nc2c(C)ccc3nsnc23)cc1	x	x	-2	-12	x	10
O=C(CCc1nnc(C2CCCCC2)o1)N1CCN(c2ccccc2F)CC1	x	x	-22	74	33*	-79
CCOC(=O)C1=CCN(S(=O)(=O)c2ccc(Br)cc2)C1c1cccc(Br)c1 (stereo unspecified)	x	x	x	x	-2	x
O=C(Nc1ccc(N2CCOCC2)c(Cl)c1)c1ccc(-n2cnnc2)cc1	-6	-12	-3	-9	-5	6
Cc1ccc(C(=O)N/C(=C/c2cccs2)C(=O)NCc2ccco2)cc1	x	x	-6	-6	-1	7
O=C(Nc1ccccn1)c1ccc(Cl)c(S(=O)(=O)N2CCCCCC2)c1	83*	-32	-13	68	-3	-66
O=C(CN1CCOCC1)NNC(=S)Nc1ccccc1	x	x	1	10	0	-9
CC1CCN(C(=O)CSCc2ccc(Cl)cc2)CC1	49*	5	-22	u	x	-84
C[C@H]1CN([C@@H](C)CO)C(=O)CCCn2cc(nn2)CO[C@@H]1CN(C)C(=O)C1CCCCC1	0	-2	10	x	-3	x
COc1ccccc1NC(=O)NC(N)=O	-7	17	1	-4	1	4
Cc1c(C#N)c2ncn(Cc3ccccc3)c(=O)c2n1-c1ccccc1	-2	x	7	4	-3	-3
CCc1ccc(NC(=O)c2noc3c2CCC3)cc1	73*	5	1	x	3	13
O=C(O/N=C(\c1ccccc1)c1ccccn1)c1cccc2ccccc12	x	x	0	-2	0	4
COC(=O)c1ccc(NC(=O)Cn2cnc3c(nnn3-c3cccc(OC)c3)c2=O)cc1	-5	-1	-6	x	-4	x
CCCCNC(=O)C1(C)CCCCN1C(=O)c1cc(OC)ccc1Br (stereo unspecified)	1	0	x	x	0	x
